Source: PubChem BioAssay
For some of these results: Results with a measured potency or affinity are listed apart. Active and inactive are the calls of the source. Unless noted, how the calls were made is not given here.

What was measured:
[1] = antimalarial activity against Dd2 strain (AID 2302;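 active means growth inhibition above 50% at the single 2 µM test dose, taken to imply half-maximal potency below 2 µM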;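 further: 0% = DMSO untreated growth and 100% = chloroquine plus artemisinin killed control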); settings: P. falciparum Dd2 in RBCs, LDH growth readout, 72 h; at 2 µM; stronger effect = higher value
[2] = human hepatoma cell viability loss – ATP luminescence, cytotoxicity control for P. falciparum antimalarial project, primary screen (AID 2303;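 active means inhibition above 50%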;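 further: 0% = DMSO wells and 100% = digitonin-killed cells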); settings: HepG2 viability, 24-48 h, at 10 µM, stronger effect = higher value
[3] = target: L-lactate dehydrogenase (Plasmodium falciparum (isolate CDC / Honduras)) (UniProt Q27743); assay: PfLDH activity inhibition – cell lysate, 3D7 strain, counter-screen for P. falciparum growth inhibition project (AID 2304);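 further: 0% = vehicle and 100% = reference inhibitor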; settings: P. falciparum 3D7 crude extract, LDH APAD/NBT absorbance; at 2 µM; stronger effect = higher value
Chain of L-lactate dehydrogenase (Plasmodium falciparum (isolate CDC / Honduras)) (Q27743 whole entry, looked up): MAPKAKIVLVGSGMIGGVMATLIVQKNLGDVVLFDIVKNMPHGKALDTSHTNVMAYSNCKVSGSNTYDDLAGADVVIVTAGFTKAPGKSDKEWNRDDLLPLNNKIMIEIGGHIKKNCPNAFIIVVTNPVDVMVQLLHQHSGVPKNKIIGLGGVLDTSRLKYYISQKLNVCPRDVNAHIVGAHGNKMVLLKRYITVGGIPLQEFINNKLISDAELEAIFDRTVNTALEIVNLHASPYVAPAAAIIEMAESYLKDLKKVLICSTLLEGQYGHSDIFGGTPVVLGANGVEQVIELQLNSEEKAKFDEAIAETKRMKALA

[4] = inhibition of 3D7 malaria parasite growth – strain 3D7 (AID 2306);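 further: 0% = DMSO wells and 100% = chloroquine plus artemisinin control wells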; settings: P. falciparum 3D7 erythrocytic growth, LDH absorbance, 72 h; at 2 µM; stronger effect = higher value
[5] = target: Calcium-dependent protein kinase 1 (Plasmodium falciparum (isolate 3D7)) (UniProt P62344); assay: PfCDPK1 kinase inhibitors, biochemical, TCAMS library (AID 1159585; cut-off not given, nearly all actives have IC50 up to about 0.98 µM;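 further: inhibitors leave more ATP so luminescence rises with inhibition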); settings: recombinant PfCDPK1, Kinase-Glo ATP depletion luminescence
Chain of Calcium-dependent protein kinase 1 (Plasmodium falciparum (isolate 3D7)) (P62344 whole entry, looked up): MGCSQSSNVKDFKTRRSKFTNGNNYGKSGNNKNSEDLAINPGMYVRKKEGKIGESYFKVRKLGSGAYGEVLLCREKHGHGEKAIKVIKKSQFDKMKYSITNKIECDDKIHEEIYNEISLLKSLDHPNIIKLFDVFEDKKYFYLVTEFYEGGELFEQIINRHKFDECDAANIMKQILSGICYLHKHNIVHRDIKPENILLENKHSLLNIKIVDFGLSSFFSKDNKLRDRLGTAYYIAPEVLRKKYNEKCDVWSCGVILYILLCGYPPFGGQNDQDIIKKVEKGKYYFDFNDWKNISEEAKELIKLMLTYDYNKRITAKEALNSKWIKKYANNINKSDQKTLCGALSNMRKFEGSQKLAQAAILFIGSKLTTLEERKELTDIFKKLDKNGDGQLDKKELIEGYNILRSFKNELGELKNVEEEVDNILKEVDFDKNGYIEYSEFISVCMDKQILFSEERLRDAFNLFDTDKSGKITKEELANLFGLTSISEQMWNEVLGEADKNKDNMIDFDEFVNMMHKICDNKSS

[6] = target: Plasmodium falciparum protein kinase 6 (PK6, PF3D7_1337100) (UniProt Q8IDW1); assay: PfPK6 kinase inhibitors, biochemical, TCAMS library (AID 1159586); settings: recombinant PfPK6, Kinase-Glo ATP depletion luminescence
Chain of Plasmodium falciparum protein kinase 6 (PK6, PF3D7_1337100) (Q8IDW1 1-305): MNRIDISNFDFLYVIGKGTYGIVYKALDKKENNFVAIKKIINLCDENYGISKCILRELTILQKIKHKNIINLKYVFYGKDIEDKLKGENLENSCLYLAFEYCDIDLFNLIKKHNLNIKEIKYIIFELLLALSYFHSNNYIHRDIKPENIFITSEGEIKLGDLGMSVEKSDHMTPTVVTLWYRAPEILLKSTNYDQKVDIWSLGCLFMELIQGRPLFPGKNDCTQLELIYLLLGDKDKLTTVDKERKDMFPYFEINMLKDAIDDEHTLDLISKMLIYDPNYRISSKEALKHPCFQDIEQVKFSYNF

[7] = target: Protein kinase 7 (PK7), Plasmodium falciparum 3D7 (PF3D7_0213400) (UniProt Q7YTF7); assay: inhibition of Plasmodium PK7 catalytic activity – biochemical, TCAMS antimalarial set, Kinase-Glo luminescence (AID 1159587); settings: recombinant PfPK7, Kinase-Glo ATP depletion luminescence
Chain of Protein kinase 7 (PK7), Plasmodium falciparum 3D7 (PF3D7_0213400) (Q7YTF7 1-343): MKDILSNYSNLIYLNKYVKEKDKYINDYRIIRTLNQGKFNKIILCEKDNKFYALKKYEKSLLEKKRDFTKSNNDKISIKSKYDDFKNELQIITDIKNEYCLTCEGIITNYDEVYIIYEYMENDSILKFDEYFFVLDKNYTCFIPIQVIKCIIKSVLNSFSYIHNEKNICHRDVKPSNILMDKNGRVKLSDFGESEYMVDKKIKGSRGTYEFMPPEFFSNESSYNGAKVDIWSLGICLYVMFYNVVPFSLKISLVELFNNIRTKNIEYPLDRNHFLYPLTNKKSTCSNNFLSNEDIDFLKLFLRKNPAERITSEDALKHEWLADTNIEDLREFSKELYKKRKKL

[8] = target: Calcium-dependent protein kinase 4 (Plasmodium falciparum (isolate 3D7)) (UniProt Q8IBS5); assay: PfCDPK4 kinase inhibitors, biochemical, TCAMS library (AID 1159588; cut-off not given, nearly all actives have IC50 up to about 0.91 µM); settings: recombinant PfCDPK4, Kinase-Glo ATP depletion luminescence
Chain of Calcium-dependent protein kinase 4 (Plasmodium falciparum (isolate 3D7)) (Q8IBS5 whole entry, looked up): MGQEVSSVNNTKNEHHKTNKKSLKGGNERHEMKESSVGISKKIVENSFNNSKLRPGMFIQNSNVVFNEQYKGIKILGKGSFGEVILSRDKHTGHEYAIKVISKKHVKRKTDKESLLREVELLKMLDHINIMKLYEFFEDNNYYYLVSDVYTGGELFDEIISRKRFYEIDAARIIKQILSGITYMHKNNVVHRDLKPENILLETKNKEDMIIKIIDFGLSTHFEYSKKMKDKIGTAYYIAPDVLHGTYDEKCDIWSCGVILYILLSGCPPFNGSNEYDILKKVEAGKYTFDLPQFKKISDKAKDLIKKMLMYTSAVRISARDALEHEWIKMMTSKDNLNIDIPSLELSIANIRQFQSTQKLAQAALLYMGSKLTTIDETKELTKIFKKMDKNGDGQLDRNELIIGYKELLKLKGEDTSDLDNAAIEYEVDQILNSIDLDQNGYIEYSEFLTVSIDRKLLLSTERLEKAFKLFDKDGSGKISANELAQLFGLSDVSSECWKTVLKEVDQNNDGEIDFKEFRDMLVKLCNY

CC(C)CC1c2[nH]c3ccccc3c(=O)c2CN1C(=O)OC(C)(C)C (stereo not given)
inactive: inhibition [2] 2% | inhibition [3] -4% | outcome [5] | outcome [6] | outcome [7] | outcome [8]
active: growth inhibition [1] 96% | growth inhibition [4] 97%

COc1c(C2CCN(CCCCNC(=O)c3oc(-c4ccc(Cl)cc4)cc3CO)CC2)ccc2c1CCCC2
inactive: inhibition [3] 4% | outcome [5] | outcome [6] | outcome [7] | outcome [8]
active: growth inhibition [1] 95% | inhibition [2] 80% | growth inhibition [4] 102%

Cc1cc(N2CCOCC2)nc(Nc2ccc(NC(=O)Nc3ccc(F)cc3)cc2)n1
inactive: growth inhibition [1] 34% | inhibition [2] 35% | inhibition [3] -2% | outcome [5] | outcome [6] | outcome [7] | outcome [8]
active: growth inhibition [4] 101%

CC(=O)Nc1cc(C(=O)Nc2cccc(-c3cccc(-c4nc5ccc(C(F)(F)F)cc5[nH]4)c3)c2)ccc1C
active: inhibition [2] 56% | growth inhibition [4] 97%
inactive: growth inhibition [1] 43% | inhibition [3] -4% | outcome [5] | outcome [6] | outcome [7] | outcome [8]

CC(=O)Nc1nc(C(=O)Nc2ccc(-c3ccc(-c4nc5c(C)cccc5[nH]4)cc3)cc2)cs1
inactive: inhibition [2] 42% | inhibition [3] -1% | outcome [5] | outcome [6] | outcome [7] | outcome [8]
active: growth inhibition [1] 53% | growth inhibition [4] 101%

CCN(CC)C(=S)N=Nc1c(O)[nH]c2c(C)cccc12
active: growth inhibition [1] 69% | growth inhibition [4] 94%
inactive: inhibition [2] 28% | inhibition [3] 3% | outcome [5] | outcome [6] | outcome [7] | outcome [8]

Cc1nc(NCCCn2ccnc2)cc(-c2cncc(-c3ccc(OC(F)(F)F)cc3)c2)n1
inactive: growth inhibition [1] 11% | inhibition [2] 2% | inhibition [3] 2% | outcome [5] | outcome [6] | outcome [7] | outcome [8]
active: growth inhibition [4] 99%

CCOC(=O)c1ccc(NC(=O)NCCCC2CCCN(CCCCCNC(=O)/C=C/c3ccc(Cl)c(Cl)c3)C2)cc1 (stereo not given)
inactive: growth inhibition [1] 30% | inhibition [2] 14% | inhibition [3] -2% | outcome [5] | outcome [6] | outcome [7] | outcome [8]
active: growth inhibition [4] 96%

CC(=O)Nc1ccc(C(=O)N2CCN(c3ccnc4cc(Cl)ccc34)CC2)cc1
active: growth inhibition [4] 93%
inactive: growth inhibition [1] 43% | inhibition [2] 2% | inhibition [3] -5% | outcome [5] | outcome [6] | outcome [7] | outcome [8]

CCN(c1cc(C)nc(Nc2ccc(Cl)cc2)n1)[C@H]1CCN(Cc2ccccc2)C1
inactive: growth inhibition [1] 31% | inhibition [2] 46% | inhibition [3] 2% | outcome [5] | outcome [6] | outcome [7] | outcome [8]
active: growth inhibition [4] 94%

O=c1c2c([nH]c3cc(Cl)ccc13)CCCC2
inactive: inhibition [2] 33% | inhibition [3] 2% | outcome [5] | outcome [6] | outcome [7] | outcome [8]
active: growth inhibition [1] 73% | growth inhibition [4] 96%

CC(C)CCNC(=O)C1Cc2c([nH]c3cc(Br)ccc23)C2(CCN(CCc3ccccc3)CC2)N1 (stereo not given)
inactive: growth inhibition [1] 48% | inhibition [2] 14% | inhibition [3] -1% | outcome [5] | outcome [6] | outcome [7] | outcome [8]
active: growth inhibition [4] 97%

O=C(Nc1cccc(-c2ccc(-c3nc4ccccc4[nH]3)cc2)c1)Nc1ccc2c(c1)OCO2
active: growth inhibition [4] 90%
inactive: growth inhibition [1] 8% | inhibition [2] 20% | inhibition [3] -1% | outcome [5] | outcome [6] | outcome [7] | outcome [8]

O=C(NCc1ccccc1)NC(CCCN1CCC(Oc2cccc(Cl)c2)CC1)c1ccc(Cl)c(Cl)c1 (stereo not given)
active: growth inhibition [1] 57% | growth inhibition [4] 81%
inactive: inhibition [2] 15% | inhibition [3] 4% | outcome [5] | outcome [6] | outcome [7] | outcome [8]

O=C(O)c1ccc2c(c1)N(C(=O)CNCc1ccc(F)cc1)CC(=O)N2CCCc1ccccc1
inactive: growth inhibition [1] -2% | inhibition [2] 1% | inhibition [3] 2% | outcome [5] | outcome [6] | outcome [7] | outcome [8]
active: growth inhibition [4] 95%

Cc1cc(N[C@@H](Cc2ccccc2)C(=O)NCc2cccs2)nc(NCCc2ccc(F)cc2)n1
active: growth inhibition [1] 83% | growth inhibition [4] 100%
inactive: inhibition [2] 3% | inhibition [3] 3% | outcome [5] | outcome [6] | outcome [7] | outcome [8]

COc1cc(F)c2ncc(F)c([C@@H](O)CN3CCC(NCc4cc5c(cn4)OCCO5)CC3)c2c1
inactive: inhibition [2] 1% | inhibition [3] -1% | outcome [5] | outcome [6] | outcome [7] | outcome [8]
active: growth inhibition [1] 88% | growth inhibition [4] 101%

NC1CCN(c2nc(NCCCc3ccc(O)cc3)nc(NCc3ccccc3-c3ccc(C(F)(F)F)cc3)n2)CC1
inactive: inhibition [2] 15% | inhibition [3] 1% | outcome [5] | outcome [6] | outcome [7] | outcome [8]
active: growth inhibition [1] 88% | growth inhibition [4] 101%

CN(C)c1ccc(CN2CCC(NC(=O)c3ccc(-c4ccc(N(C)C)cc4)s3)CC2)cc1
inactive: growth inhibition [1] 21% | inhibition [2] 24% | inhibition [3] -2% | outcome [5] | outcome [6] | outcome [7] | outcome [8]
active: growth inhibition [4] 93%

COc1ccc(-c2ccccc2CNc2nc(NCCc3ccc(O)cc3)nc(N3CCNCC3)n2)cc1
inactive: growth inhibition [1] 3% | inhibition [2] 48% | inhibition [3] -3% | outcome [5] | outcome [6] | outcome [7] | outcome [8]
active: growth inhibition [4] 86%
